In the library only some 9% were active in any assay of this set; here they are far more common.
JMJD2A Tudor: blocks the human JMJD2A Tudor domain; O75164; AlphaScreen JMJD2A-Tudor / H3K4me3 peptide binding; Potency, µM (doses to about 114 µM), most hits filed as inhibitors; actives 4.4% (n = 390,000); further: nearly all actives have a fitted effect of over 50% in size
PLK1 PBD inh: blocks phosphopeptide binding to human PLK1 polo-box domain | Potency, µM, usual class: inhibitors | P53350 | AID 720504 | actives 2.8% (n = 360,000) | Plk1 PBD binding of FITC phosphopeptide, fluorescence polarization; further: series mostly up to about 57 µM; nearly all actives have a fitted effect of over 65% in size
G9a inh: inhibitors of human histone lysine methyltransferase G9a; Potency, µM (series often up to 102 µM), most hits filed as inhibitors; Q96KQ7; AID 504332; actives 8.8% (n = 350,000); G9a H3K9 monomethylation, AlphaScreen, 2 h; further: nearly all actives have a fitted effect of over 75% in size
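Chemiluminescent proximity detection of H3K9 monomethylation, read after 10 min bead incubation in the dark. Reaction: 20 nM G9a, 500 nM biotin-H3K9 peptide, 20 uM SAM cofactor, 2 h, room temperature, following 15 min enzyme-compound preincubation.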
HP1b chromo inh: HP1-beta chromodomain-methylated histone interaction inhibition. actives 0.56% (n = 390,000). AID 540317. AlphaScreen HP1-beta / biotin-H3K9me3 peptide binding. P83916. Potency, µM (doses to about 114 µM), actives largely listed as inhibitors; further: nearly all actives have a fitted effect of over 70% in size
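HP1-beta protein (50 nM final) preincubated 30 min at room temperature with biotinylated H3(1-18)K9me3 peptide (50 nM) in PBS pH 7.4, 0.01% Tween-20, then compound added for 30 min. AlphaScreen streptavidin donor/nickel chelate acceptor beads (10 ug/mL final), 30 min dark, luminescence read.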
BAZ2B inh: BAZ2B (human) inhibition; Q9UIF8; AlphaScreen BAZ2B-H3K14Ac peptide displacement; Potency, µM (highest dose often 114 µM), actives largely listed as inhibitors; actives 4.4% (n = 360,000); further: nearly all actives have a fitted effect of over 60% in size
Target sequence (Q9UIF8 whole entry, looked up): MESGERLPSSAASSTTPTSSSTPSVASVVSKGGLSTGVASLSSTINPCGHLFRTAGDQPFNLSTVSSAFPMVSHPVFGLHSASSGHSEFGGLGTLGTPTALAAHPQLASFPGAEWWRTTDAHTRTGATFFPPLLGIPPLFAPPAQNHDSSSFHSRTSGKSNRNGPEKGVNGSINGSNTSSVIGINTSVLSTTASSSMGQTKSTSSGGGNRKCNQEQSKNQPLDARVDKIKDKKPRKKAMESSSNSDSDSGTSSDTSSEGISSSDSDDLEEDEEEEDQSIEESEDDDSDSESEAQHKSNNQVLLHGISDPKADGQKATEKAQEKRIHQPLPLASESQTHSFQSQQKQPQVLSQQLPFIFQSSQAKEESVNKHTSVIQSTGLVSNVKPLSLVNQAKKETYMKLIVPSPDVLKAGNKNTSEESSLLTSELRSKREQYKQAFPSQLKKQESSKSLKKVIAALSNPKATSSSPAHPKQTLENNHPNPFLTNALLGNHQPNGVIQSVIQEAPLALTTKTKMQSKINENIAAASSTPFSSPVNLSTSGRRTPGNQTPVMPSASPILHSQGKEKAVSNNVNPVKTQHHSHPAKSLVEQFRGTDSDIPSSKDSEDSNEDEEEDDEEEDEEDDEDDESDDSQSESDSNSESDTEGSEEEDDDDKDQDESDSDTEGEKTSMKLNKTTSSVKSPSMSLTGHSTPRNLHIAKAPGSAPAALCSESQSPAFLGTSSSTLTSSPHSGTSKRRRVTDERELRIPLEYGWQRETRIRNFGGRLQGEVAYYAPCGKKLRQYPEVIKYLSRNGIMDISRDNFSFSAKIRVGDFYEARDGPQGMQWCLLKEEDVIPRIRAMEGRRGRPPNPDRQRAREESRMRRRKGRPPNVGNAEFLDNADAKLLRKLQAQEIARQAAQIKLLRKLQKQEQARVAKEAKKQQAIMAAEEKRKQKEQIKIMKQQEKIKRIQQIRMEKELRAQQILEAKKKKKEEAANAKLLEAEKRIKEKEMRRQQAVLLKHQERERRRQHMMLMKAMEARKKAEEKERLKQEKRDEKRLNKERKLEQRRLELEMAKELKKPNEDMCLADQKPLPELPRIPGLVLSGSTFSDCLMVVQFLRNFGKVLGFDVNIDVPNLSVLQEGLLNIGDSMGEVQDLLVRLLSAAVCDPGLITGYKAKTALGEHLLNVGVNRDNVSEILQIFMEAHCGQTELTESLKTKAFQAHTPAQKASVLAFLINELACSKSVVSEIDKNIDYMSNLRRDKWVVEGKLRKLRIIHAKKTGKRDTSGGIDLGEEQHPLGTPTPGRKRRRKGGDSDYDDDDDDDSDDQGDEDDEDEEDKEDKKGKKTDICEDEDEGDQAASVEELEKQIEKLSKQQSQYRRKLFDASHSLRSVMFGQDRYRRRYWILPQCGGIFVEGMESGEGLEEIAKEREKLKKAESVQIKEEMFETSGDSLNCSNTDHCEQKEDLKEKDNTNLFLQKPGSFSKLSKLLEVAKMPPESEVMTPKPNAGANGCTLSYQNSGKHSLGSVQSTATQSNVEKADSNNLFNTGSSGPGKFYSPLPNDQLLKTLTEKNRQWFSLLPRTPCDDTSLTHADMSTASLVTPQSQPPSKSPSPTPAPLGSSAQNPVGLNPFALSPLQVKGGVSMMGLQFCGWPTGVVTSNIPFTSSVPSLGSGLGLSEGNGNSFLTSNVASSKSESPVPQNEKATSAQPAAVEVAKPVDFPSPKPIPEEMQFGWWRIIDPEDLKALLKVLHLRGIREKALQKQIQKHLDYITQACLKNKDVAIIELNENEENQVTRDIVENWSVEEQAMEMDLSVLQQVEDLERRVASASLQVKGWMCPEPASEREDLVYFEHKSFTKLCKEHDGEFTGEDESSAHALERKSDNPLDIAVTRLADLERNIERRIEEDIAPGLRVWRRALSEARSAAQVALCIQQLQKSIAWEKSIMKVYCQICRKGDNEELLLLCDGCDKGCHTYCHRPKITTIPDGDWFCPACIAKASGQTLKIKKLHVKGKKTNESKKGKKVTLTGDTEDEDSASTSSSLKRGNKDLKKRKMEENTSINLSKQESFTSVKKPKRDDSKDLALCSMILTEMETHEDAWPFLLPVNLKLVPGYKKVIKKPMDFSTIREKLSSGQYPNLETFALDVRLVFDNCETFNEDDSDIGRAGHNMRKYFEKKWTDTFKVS
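AlphaScreen displacement of biotin-H3(5-23)K14Ac peptide (50 nM final) from BAZ2B (50 nM final) in PBS pH 7.4, 0.01% Tween-20; complex preformed 30 min RT, then compounds (top 110 uM) 30 min RT, beads 20 min dark.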
ALOX12 inh: ALOX12 (human) lipoxygenase inhibition; actives 1.1% (n = 580,000); P18054; purified 12hLO, xylenol orange hydroperoxide absorbance; Potency, µM (series often up to 108 µM), usual class: inhibitors
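Purified human 12hLO at 150 nM in 25 mM Hepes, 0.01% Triton X-100, pH 7.0, preincubated 15 min at room temperature with compound. Reaction started with 40 uM arachidonic acid, 30 min at room temperature. Hydroperoxide measured by Fe-xylenol orange, 573/405 nm absorbance ratio.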
A number is an active result; 0 = inactive; ? = inconclusive; - = no result given; ! = not active in a repeat; [ ] = dose if it differs, or a comment. The call rests on the fitted dose curve; in most records, active means well fitted curve in the direction sought with a large enough effect; inconclusive means small, poorly fitted or top-dose-only effect, or another doubt; inactive means no such curve, though single readings can be large; an effect the other way counts as inactive or inconclusive.

SMILES	JMJD2A Tudor	PLK1 PBD inh	G9a inh	HP1b chromo inh	BAZ2B inh	ALOX12 inh
O=[N+]([O-])c1ccc(Cl)c(/C=N/n2c(-c3cccnc3)n[nH]c2=S)c1	-	-	5.6µM	-	0	-
O=C(Cc1ccccc1)Nc1nnc(-c2ccco2)o1	45µM	0	0	0	28µM	0
O=C(O)Cc1ccc(NC(=O)c2ccc3c(c2)C(=O)N(CC2CCCO2)C3=O)cc1 (stereo not given)	0	0	0	0	0	0
CCc1nn2c(=O)cc(COC(=O)COc3ccc(OC)cc3)nc2s1	0	-	0	?	0	0
CCc1ccc(NC(=O)C2CCCN(S(C)(=O)=O)C2)cc1 (stereo not given)	0[11.4 µM]	21.2µM	-	0	0	0
O=c1c2c3c(sc2nc(NCCOCCO)n1Cc1ccco1)CCCCC3	0	0	?	0	?	0
COc1ccc(C(=O)c2ccc(CC(=O)O)s2)cc1	0	0	0	0	0	0
CNC(=S)Nc1cccc([N+](=O)[O-])c1	0	0	?	0	0	0
NS(=O)(=O)c1ccc(CNC(=O)c2cc(-c3ccccc3)nc3ccccc23)cc1	0	0	0	0	0	0
CC(C)c1ccc(OCCCCN2CCCCC2)cc1	0.79µM	0	0	?	79µM	0
Cc1nc(C(=O)NC2CCN(c3ncccc3C#N)CC2)cs1	-	-	-	-	-	0
CCOC(=O)c1cc(-c2ccccc2)nn1Cc1cc(CC)no1	0	0	0[2.33 µM]	0	0	0
COc1ccc(N2CCN(C(=O)c3ccccc3N(C)S(=O)(=O)c3ccccc3)CC2)cc1	0	0	44.7µM	0	?	0
O=C(CSc1ccccc1C(=O)N1CCCCC1)NCC1CCCCC1	0	0	0	0	0	-
CCC(=O)N(Cc1cc(=O)[nH]c2ccccc12)c1ccccc1	?	0	-	0	0	?
CN(C)c1ccc(C=Nc2ccc(N(C)C)cc2)cc1	56µM	0	?	50µM	20µM	?
CCOC(=O)C1=CCN(S(=O)(=O)c2ccccc2C)C1c1ccc(Br)cc1 (stereo not given)	-	0	-	-	-	0
CC1CCCN(c2ccc(C(=O)NCc3ccc4c(c3)OCO4)cc2[N+](=O)[O-])C1 (stereo not given)	?	0	14µM	?	?	0
O=C(CC1CCCCC1)N1CCC2(CC1)NC(=O)N(c1cccc(F)c1)N2	-	-	-	-	-	2.8µM
Cn1nc(C(=O)Nc2ccc(I)cc2)c2ccccc2c1=O	-	-	-	-	-	0
COc1ccccc1OCCN1C(=O)C(NC(C)=O)c2ccccc21 (stereo not given)	-	-	-	-	-	0
CC(C)(C)C(=O)N(Cc1nc2ccccc2c(=O)[nH]1)Cc1cccs1	0	0	0	0	0	0
CN(CCCNC(=O)C1CCC(=O)N1Cc1ccc(F)cc1)c1ccccc1 (stereo not given)	0	0	79µM	0	0	0
CCn1c(=O)cc(OCC(=O)N2CCN(c3ccc(C)cc3)C(C)C2)c2ccccc21 (stereo not given)	0	-	6.3µM	0	?	0
CCCCNC(=O)C1(C)CCN1C(=O)c1cccc2c1OCCO2 (stereo not given)	-	0	-	-	-	0
SMILES	JMJD2A Tudor	PLK1 PBD inh	G9a inh	HP1b chromo inh	BAZ2B inh	ALOX12 inh
O=C(NC1CCS(=O)(=O)C1)Oc1ccccc1 (stereo not given)	0[11.4 µM]	27µM	0[12.7 µM]	0	0	0
O=C(NCc1ccc(F)cc1)N1CCN(C(=O)N2CC3CC(C2)[C@H]2CCCC(=O)N2C3)CC1 (stereo not given in full)	-	-	-	-	-	0
COc1ccc2[nH]c3c(=O)n(CCCC(=O)NC4CCC(C)CC4)c(=S)[nH]c3c2c1 (stereo not given)	0	0	-	0	0	0
COc1cc(O)c(C(CCN2CCOCC2)c2ccc(N(C)C)cc2)c(OC)c1 (stereo not given)	45µM	0	?	?	35µM	0
CCN(CC)CCOC(=O)C1(C2CCCCC2)CCCCC1	0	0	34µM!	0	?	0
Cc1ccc(CNS(=O)(=O)c2ccc(F)c(F)c2)n1C	0	0	45µM	0	0	?
CC(C)N1CSC(=S)N(Cc2ccccc2)C1	0	?	32µM	0	0	0
COc1cc(C(c2sc3nc(C)nn3c2O)N2CCC3(CC2)OCCO3)cc(OC)c1OC (stereo not given)	?	3µM	0	?	0	0
Cc1ccc(C(=O)N2CCC3(CC2)Oc2ccc(F)cc2C(=O)C32CC(c3ccccc3)=NO2)s1 (stereo not given)	0	0	0	0	0	0
CC(C)NC(=O)CC1(C(=O)NCc2ccc(F)cc2)CCCC1	-	-	-	-	-	0
COc1ccc(N2CCN(c3nc(NCCc4ccc(OC)c(OC)c4)nc(OC)n3)CC2)cc1	25µM	0	11µM	?	40µM	0
CN1CCN(Cc2c(O)ccc3cc(Br)ccc23)CC1	?	24µM	5µM	0	-	5.6µM
N#C/C(=C\c1ccccc1Cl)C(=O)Nc1ccccn1	0	0	0	0	0	?
CC(=O)c1cc(C#N)c(Oc2cc(C)cc(C)c2)nc1C	0[11.4 µM]	12µM	0	0	0	0
CCN1CCN(CCCNC(=O)Cn2c(-c3cccs3)cc3ccccc32)CC1	0	-	0	0	0	0
COc1cc(C(=O)Nc2cccc(OCc3cc(=O)n4cc(C)sc4n3)c2)cc(OC)c1OC	0	-	0	0	0	0
O=C(N/N=C/c1ccc(C(=O)O)cc1)C(=O)N1CCCCCC1	0	0	-	0	0	0
O=C(c1ccc([N+](=O)[O-])o1)N1CCN(c2nc3c(Cl)cccc3s2)CC1	?	0	35µM	0	?	0
S=c1[nH]nc(-c2cc(-c3ccccc3)n[nH]2)n1/N=C/c1cccc(Cl)c1	40µM	?	10µM	?	50µM	?
Clc1nccnc1-c1ccccc1	0	0	0	0	0	0
COc1cc(C=O)ccc1OCCOc1ccccc1[N+](=O)[O-]	0	0	0	0	0	0
Cc1ccc(N(C)S(=O)(=O)c2nnc(NC(=O)CC(C)C)s2)cc1	0	-	0	0	0	0
Cc1ccc(S(=O)(=O)CCC(=O)Nc2nc3c(s2)CCCC3)cc1	0	0	0	0	0	0
O=C(CSc1nnc(-c2ccccc2O)o1)N1CCOCC1	56µM	0	0	0	79µM	0
O=C(NCc1ccncc1)C(=O)Nc1nccs1	?	0	14.1µM	0	?	0
SMILES	JMJD2A Tudor	PLK1 PBD inh	G9a inh	HP1b chromo inh	BAZ2B inh	ALOX12 inh
Cn1cc(CN2CCN(CCO)CC2)c(-c2ccc(Oc3ccccc3)cc2)n1	0	0	?	0	0	0
C/C(=N\Nc1nnc2c3ccccc3n(C)c2n1)c1ccc(C)o1	?	0	0	0	0	0
Cc1ccc(S(=O)(=O)NCC(=O)NCC(=O)OCC(=O)N2CC(=O)Nc3ccccc32)cc1C	?	16.8µM	0	?	0	0
C[C@@H]1CN([C@H](C)CO)C(=O)c2c(c3ccccc3n2C)-c2ccccc2CO[C@@H]1CN(C)C(=O)Nc1ccccc1C(F)(F)F	-	0	-	-	-	0
Cc1nc([N+](=O)[O-])c(Br)n1CC(=O)c1ccccc1	0	?	?	0	0	?
COc1cccc(CNC(=O)Cn2ncc3c4ccccc4n(C)c3c2=O)c1	0	-	0	0	0	0
c1ccc(-c2ccccc2OCCOCCN2CCNCC2)cc1	0	0	-	0	22µM	0
COc1ccc(N(C)C(=O)Cn2cc(S(=O)(=O)N3CCN(c4ccccc4F)CC3)c3ccccc3c2=O)c(OC)c1	0	-	0	0	0	?
COc1ccc(NC(=O)C(Cc2ccccc2)n2cccc2)c(OC)c1 (stereo not given)	0	0	?	0	35µM!	0
CCOC(=O)C(Cc1ccc(NC(=O)/C(=C/c2ccc(OC(C)=O)cc2)NC(C)=O)cc1)N1C(=O)c2ccccc2C1=O (stereo not given)	89µM	27µM	0	0	0	0

Bioassay records: PubChem BioAssay, National Center for Advancing Translational Sciences (NCATS)
